Screening data: PubChem, National Center for Advancing Translational Sciences (NCATS)
Sampled rows, rich in hits. Any-hit rate of the full collection: about 7.3%.
ELG1 genotoxic: induces genotoxicity in HEK293T cells with luciferase-tagged ELG1. 330,000 tested, 1.3% active. HEK293T ELG1-luciferase reporter, luminescence, 16 h. Potency, µM (doses to about 46 µM), inactives show at the top dose activity change, positive = activation, most hits filed as activators. AID 504466; also: % of control where 0% means no effect; nearly all actives have a fitted effect of over 60% in size
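16 hr compound incubation (37 °C, 5% CO2) of HEK293T cells carrying luciferase-tagged ELG1; luciferase then measured by ONE-Glo luminescence after 30 min at RT.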
SMN2 splice up: enhancers of SMN2 splice variant expression; HEK293 SMN2-luciferase splicing reporter, luminescence, 30-36 h; Potency, µM (titrated, usually from 46.1 µM), for inactives: at the highest dose activity change, positive = activation, hits mostly activators; 210,000 tested, 2.8% active; AID 1458; also: % of control where 0% means no effect; nearly all actives have a fitted effect of over 55% in size
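HEK293 cells carry an SMN2 minigene-luciferase reporter in which exon 7 inclusion puts luciferase in frame. Cells were seeded at 2000 cells/well, attached for 10-12 hours, then exposed to compounds for 30-36 hours at 37C before ONE-Glo luminescence.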
NPC1 prom act: activators of NPC1 promoter. Huh7 NPC1 promoter luciferase reporter, 24 h. Potency, µM (titrated, usually from 9.22 µM), inactives show top-dose activation, actives largely listed as activators. 320,000 tested, 2.4% active; also: % of control where 0% means no effect; nearly all actives have a fitted effect of over 60% in size
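Readout is luciferase luminescence, reflecting NPC1 promoter activation in stably transfected Huh7 cells after 24 h compound exposure at 37 °C in reduced-serum medium with 10% FBS.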
Rab9 prom act: activates the Rab9 promoter. AID 485297. 320,000 tested, 2.8% active. Potency, µM (top dose mostly 9.22 µM), without a hit: top-dose activation, negative = inhibition, usual class: activators. Huh7 Rab9 promoter-luciferase reporter, luminescence, 24 h; also: % of control where 0% means no effect; nearly all actives have a fitted effect of over 60% in size
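Huh7 cells stably carrying a Rab9 promoter-luciferase reporter, 1500 cells per well in OP-MEM I with 10% FBS, treated with compound 24 hours at 37C. Luciferase activity read by luminescence after 10 minutes with Amplite reagent.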
uPA generation: inhibitors of cell surface uPA generation; AID 540303; 330,000 tested, 0.31% active; Potency, µM (titrated, usually from 38.3 µM), without a hit: at the highest dose activity change, negative = inhibition, actives largely listed as inhibitors; cell surface uPA generation assay, qHTS; active = well fitted inhibition curve with a large enough effect; inconclusive = small, poorly fitted or top-dose-only effect; inactive = no such curve, though single readings can be large or run the other way; tested in mouse RAW 264.7 cells; also: % is scaled to controls: 0 for no effect and ±100 for the full control effect; nearly all actives have a fitted effect of over 55% in size
FLuc modulator: inhibits or activates purified firefly luciferase, miR-21 counter-screen. P08659. purified FLuc, Km substrates, luminescence inhibition. Potency, µM (doses to about 57.5 µM), for the others: at the top dose activity change, negative = inhibition, usual class: inhibitors. 360,000 tested, 6.9% active. AID 588342;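 also: plate controls were vehicle for no effect and reference inhibitor for full effect; nearly all actives have a fitted effect of over 55% in size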
Target sequence (P08659 whole entry, looked up): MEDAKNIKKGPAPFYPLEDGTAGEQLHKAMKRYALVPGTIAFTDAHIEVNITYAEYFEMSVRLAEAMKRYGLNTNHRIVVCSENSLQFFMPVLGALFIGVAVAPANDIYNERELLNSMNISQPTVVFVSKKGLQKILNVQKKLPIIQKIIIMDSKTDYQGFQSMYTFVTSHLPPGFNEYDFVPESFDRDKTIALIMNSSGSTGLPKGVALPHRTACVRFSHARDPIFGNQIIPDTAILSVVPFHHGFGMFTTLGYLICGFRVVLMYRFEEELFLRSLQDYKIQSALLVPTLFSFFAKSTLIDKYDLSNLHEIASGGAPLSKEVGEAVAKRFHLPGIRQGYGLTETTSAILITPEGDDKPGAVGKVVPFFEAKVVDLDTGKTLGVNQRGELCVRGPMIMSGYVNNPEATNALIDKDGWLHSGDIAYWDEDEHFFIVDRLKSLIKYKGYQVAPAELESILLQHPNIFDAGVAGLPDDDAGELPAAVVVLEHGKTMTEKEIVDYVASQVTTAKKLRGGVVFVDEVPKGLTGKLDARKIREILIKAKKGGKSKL
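Purified P. pyralis luciferase (10nM final) with 10uM D-luciferin and 10uM ATP (Km levels) in 50mM Tris acetate pH 7.5, 10mM Mg acetate, 0.01% Tween-20, 0.05% BSA; qHTS 6-point titration, ~60 µM downward; luminescence read.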
Active calls of the source: *; u = inconclusive; x = not tested or not shown; [ ] = remark or other dose. Unless noted, calls follow the shape of the dose curve; as a rule, active = well fitted curve in the direction sought with a large enough effect; inconclusive = small, poorly fitted or top-dose-only effect, or another doubt; inactive = no such curve, though single readings can be large; an effect the other way counts as inactive or inconclusive. Potency is read from the fitted curve at half-maximal effect.

SMILES | ELG1 genotoxic | SMN2 splice up | NPC1 prom act | Rab9 prom act | uPA generation | FLuc modulator
CN1C[C@@H]2[C@@H]3C(=O)N(C)C(=O)[C@@H]3[C@](C)(C1=O)N2C(=O)c1ccc(C(C)(C)C)cc1 | x | x | x | x | 4% | x
Cc1ccc(S(=O)(=O)N(C)C)cc1NC(=O)COC(=O)/C=C/c1ccc2ccccc2n1 | -3% | x | 23% | 19% | u | 8.5µM*
COc1cccc(NC(=O)c2ccc3nc(Cc4ccccc4)oc3c2)c1 | x | x | x | x | x | -17%
COc1cc(SC)ccc1C(=O)Nc1cccc(C2OCCCO2)c1 | 3% | x | 3.5µM* | 1.4µM* | 3% | 17µM*
COc1ccccc1NC(=O)c1ccc2nsnc2c1 | u | x | u | 4µM* | -2% | 15µM*
CCCn1cnc2cc(NCc3ccc(OC)cc3OC)ccc21 | x | -15% | x | x | x | u
CC(=O)NCCc1nc2cc(NC(=O)c3ccc([N+](=O)[O-])cc3)ccc2n1C | 11% | x | u | u | -2% | 15µM*
CCc1ccc(-c2cn3nc(-c4ccccc4)cnc3n2)cc1 | 12% | x | u | 2µM* | 10% | -19%
Cc1c(Cl)cccc1NC(=O)CSc1nc(=O)n(Cc2ccncc2)c2c1CCC2 | x | x | x | x | x | -2%
COc1ccc2sc3ccccc3c(=O)c2c1OC | u | 19% | u | u | -7% | 15µM*
COc1cccc(N2CCN(C(=O)c3cc4c(=O)n(Cc5ccco5)ccc4nc3C)CC2)c1 | x | x | x | x | x | 3%
Cc1ccc(OCC(=O)Nc2ccc(F)cc2)cc1 | u | 19% | -1% | -5% | -7% | 15µM*
O=C(Nc1ncccc1Cl)c1cc2ccccc2o1 | 7.3µM* | x | 2µM* | 1.6µM* | u | 5.4µM*
COC(=O)c1ccc(Cl)cc1NC(=O)N1CC(C)Oc2ccccc21 (configuration not stated) | x | x | x | x | x | -3%
NC(=O)C[C@@H](N)c1nn[nH]n1 | x | -7%[9.22 µM] | x | x | x | x
CCOc1ccccc1NC(=O)C1CCN(S(=O)(=O)Cc2ccccc2)CC1 | x | x | x | x | x | -16%
COc1ccc(/C=C2\SC(=Nc3ccccc3)NC2=O)cc1 | 7% | x | -5% | 4% | x | 7.6µM*
O=C(/C=C/Sc1ccc(C(F)(F)F)cn1)c1ccccc1 | 6% | x | -14% | -38% | 0% | 0.54µM*
COc1ccc(/C(N)=N/OC(=O)c2ccc([N+](=O)[O-])c(C)c2)cc1OC | -4% | -10% | -3% | -2% | 6% | u
CCOC(=O)c1c(C)[nH]c(C(=O)NNC(=O)c2ccccc2)c1C | u | 11µM* | 0.56µM* | 1.8µM* | x | 6.7µM*
CC(=O)c1ccc(NC(=O)Cn2c(=O)n(Cc3ccco3)c(=O)c3sc4ccccc4c32)cc1 | x | -10% | x | x | x | -2%
COc1cc(C)c(Cl)cc1S(=O)(=O)NCCc1c(C)[nH]c2ccccc12 | x | -8% | x | x | x | -1%
Cc1c(C(=O)Nc2cccc(Cl)c2)c2ccccn2c1CCc1ccncc1 | -8% | 8% | -2% | -6% | -6% | 17µM*
CCN(CC)S(=O)(=O)c1cccc(N=Nc2c(O)c3ccccc3oc2=O)c1 | -2% | x | 28% | 16% | -2% | 27µM*
Clc1ccc(CSc2nnc(-c3ccncc3)o2)c(Cl)c1 | 0% | -19% | 9% | -2% | -2% | -14%
SMILES | ELG1 genotoxic | SMN2 splice up | NPC1 prom act | Rab9 prom act | uPA generation | FLuc modulator
COc1ccc(C)cc1NC(=O)C1CCN(S(=O)(=O)c2ccc3c(c2)CCCN3C(C)=O)CC1 | x | x | x | x | x | -1%
Cc1ccc2nc(-c3ccc(S(=O)(=O)N4CCCCC4)cc3)cn2c1 | 12% | x | 2% | 29% | 0% | -20%
Cc1cc(C(=O)Cn2nnc3ccccc3c2=O)c(C)n1-c1ccccc1F | u | 11µM* | 0.45µM* | 0.4µM* | -22% | 0.34µM*
CCCCc1ccc(NC(=S)Nc2cccnc2)cc1 | 0% | -15% | 0% | 0% | 0% | 1%
CCOc1ccc(NC(=O)COC(=O)CCC(=O)c2cccs2)cc1 | -1% | x | 2% | 1% | -3% | u
O=C(Nc1ccc2nc(SCC(=O)N3CCCc4ccccc43)sc2c1)c1cccc(Cl)c1 | x | x | x | x | x | -11%
CC(=O)c1ccc(NC(=O)c2cc3ccccc3o2)cc1 | 2.6µM* | x | 1µM* | 0.63µM* | u | u
O=C(CN1C(=O)c2ccccc2S1(=O)=O)c1ccccc1Cl | -17% | x | -18% | u | x | 3µM*
COc1cc(OC)cc(C(=O)NC2=NCCS2)c1 | u | 8% | 3% | 26% | -7% | 11µM*
CCC(CC)C(=O)Nc1cccc(-c2cn3cccnc3n2)c1 | x | x | x | x | x | -8%
NS(=O)(=O)c1ccc(NC(=O)c2ccc(OCC3CCCO3)cc2)cc1 (configuration not stated) | -3% | x | x | x | 2% | x
O=C(O)CCN1C(=O)/C(=C\c2cccc(Oc3ccccc3)c2)SC1=S | 1% | x | -6% | -7% | 8% | 24µM*
CCOc1ccc(N=NC2C(=O)N(C(N)=S)N=C2C)cc1 (configuration not stated) | 18µM* | x | 2.8µM* | 4µM* | u | 3.8µM*
CCOC(=O)Cc1nn(C)c(=O)c2ccccc12 | 5% | 5.6µM* | -1% | 0% | -15% | -1%
Cc1c(/C=N/Nc2ccc(C(=O)O)cc2)c2ccccc2n1C | u | x | 2.2µM* | 1.4µM* | 12% | 11µM*
NC(=O)c1cccc(NC(=O)Nc2ccc(Cl)cc2)c1 | u | x | u | u | 6% | u
Cc1cccc(NC(=O)c2cc3c(=O)n(Cc4ccco4)ccc3nc2C)c1 | x | x | x | x | x | -8%
Cc1cc2c(NCCc3ccccc3)ncnc2s1 | u | x | -7% | -7% | -11% | 12µM*
CC(C)CNC(=S)NNC(=O)c1csc2c1CCC(C)C2 (configuration not stated) | -5% | -14% | 0% | 4% | x | 1%
Oc1nc(Nc2ccc(Cl)cc2Cl)sc1/C=C1\C=Nc2ccccc21 | -3% | 3.2µM* | 1% | -6% | 0% | -10%
Cc1ccc2oc(-c3ccco3)nc2c1 | u | 18% | u | u | -5% | 4.8µM*
COc1ccc2cc(CNc3ccccc3)c(=O)n(CC(=O)Nc3ccc(C(C)=O)cc3)c2c1 | x | x | x | x | x | -5%
CC[C@]12c3[nH]c4cc(CCC(=O)N(C)C)ccc4c3CCN1C(=O)[C@@H](CC(=O)NC(C)(C)C)C[C@@H]2C(=O)N1CCN(C(=O)c2ccco2)CC1 | u | x | x | x | 19% | x
